Data: PubChem BioAssay (EPA / NIEHS)
Where “and” joins values, the source holds several entries; their conditions need not be identical. Equal entries are not always repeated. The source holds several records for some structures; these can differ, active in one and inactive in another. Calls of active or inactive are those of the source. Rule for the calls: active = hit-call score of the fitted dose curve at least 0.9, where 1 is the maximum; inactive = score below 0.9.

Legend:
[1] = read-out: Macrophage Inflammatory Protein-1 Alpha (MIP1a), CCL3 (gene 6348); experiment: BSK_IMphg_MIP1a: BioMAP Diversity Plus: IMphg Assay for Macrophage Inflammatory Protein-1 Alpha (MIP1a) Biomarker Activity (AID 2284255); conditions: primary human endothelial cells with macrophages
How it was run: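 Co-culture of human venular endothelial cells and macrophages exposed to compounds for 24 h; MIP-1a measured by ELISA relative to DMSO. Cytotoxicity assessed in parallel cultures by sulforhodamine B total-protein staining at 560 nm.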

CD69, CD69 (gene 969) = experiment: BSK_IMphg_CD69: BioMAP Diversity Plus: IMphg Assay for CD69 Biomarker Activity (AID 2284257); conditions: primary human endothelial cells with macrophages
How it was run: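 Human venular endothelial cells co-cultured with macrophages; CD69 quantified by ELISA 24 h after compound addition. Activity fitted in the positive direction relative to DMSO baseline; cytotoxicity tracked in parallel cultures via SRB total-protein staining.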

[2] = read-out: Monocyte Chemoattractant Protein-1 (MCP1), CCL2 (gene 6347); experiment: BSK_BF4T_MCP1: BioMAP Diversity Plus: BF4T Assay for Monocyte Chemoattractant Protein-1 (MCP1) Biomarker Activity (AID 2284259); conditions: primary human bronchial epithelial cells with fibroblasts
How it was run: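 Co-culture of bronchial epithelial cells and dermal fibroblasts dosed with chemical; MCP-1 measured by ELISA 24 h later. Activity fitted in positive direction versus DMSO; cytotoxicity checked by SRB staining in parallel cultures.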

[3] = read-out: Interleukin-8 (IL8), CXCL8 (gene 3576); experiment: BSK_MyoF_IL8: BioMAP Diversity Plus: MyoF Assay for Interleukin-8 (IL8) Biomarker Activity (AID 2284261); conditions: primary human lung fibroblasts
How it was run: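 In this multiplexed primary-cell system, fibroblasts from human lung are treated with chemicals, and IL-8 is detected by ELISA at 24 h, with DMSO serving as the negative reference.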

[4] = read-out: Interleukin-8 (IL8), CXCL8 (gene 3576); experiment: BSK_BF4T_IL8: BioMAP Diversity Plus: BF4T Assay for Interleukin-8 (IL8) Biomarker Activity (AID 2284263); conditions: primary human bronchial epithelial cells with fibroblasts
How it was run: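 Human bronchial epithelial cells with dermal fibroblasts co-culture; IL-8 measured by ELISA 24 hours after dosing, fitted vs DMSO. Cytotoxicity tracked in parallel cultures by SRB total-protein staining.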

[5] = read-out: Interleukin-1 alpha (IL1a), IL1A (gene 3552); experiment: BSK_BF4T_IL1a: BioMAP Diversity Plus: BF4T Assay for Interleukin-1 alpha (IL1a) Biomarker Activity (AID 2284264); conditions: primary human bronchial epithelial cells with fibroblasts
How it was run: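 Human bronchial epithelial cells co-cultured with dermal fibroblasts, dosed and read at 24 h. Secreted/surface IL-1α quantified by ELISA; gain-of-signal fitted relative to DMSO baseline. Parallel SRB total-protein staining tracked cytotoxicity.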

Decorin, DCN (gene 1634) = experiment: BSK_MyoF_Decorin: BioMAP Diversity Plus: MyoF Assay for Decorin Biomarker Activity (AID 2284265); conditions: primary human lung fibroblasts
How it was run: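 Lung fibroblast cultures, 24 h chemical exposure. Decorin by ELISA, positive fitting direction, DMSO baseline.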

KRT18 (gene 3875) = experiment: BSK_BF4T_Keratin818: BioMAP Diversity Plus: BF4T Assay for Keratin 818 Biomarker Activity (AID 2284266); conditions: primary human bronchial epithelial cells with fibroblasts
How it was run: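 Co-culture of human bronchial epithelial cells and dermal fibroblasts, chemical exposure 24 h. Keratin 8/18 measured by ELISA; positive-direction fit vs DMSO. SRB total protein run in parallel cultures for cytotoxicity.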

[6] = BSK_MyoF_SRB: Viability Assessment in the BioMAP Diversity Plus: MyoF Assay (AID 2284267); conditions: primary human lung fibroblasts;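 note: total protein by SRB absorbance in parallel cultures as cytotoxicity measure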
How it was run: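 Human lung fibroblasts dosed with chemical and assessed 24 h later for overt cytotoxicity in parallel cultures. Total protein quantified by sulforhodamine B staining (0.1% SRB after 10% TCA fixation), read at 560 nm, analysed in positive direction versus DMSO baseline.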

[7] = read-out: Matrix Metallopeptidase 1 (MMP1), MMP1 (gene 4312); experiment: BSK_MyoF_MMP1: BioMAP Diversity Plus: MyoF Assay for Matrix Metallopeptidase 1 (MMP1) Biomarker Activity (AID 2284268); conditions: primary human lung fibroblasts
How it was run: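 MMP1 measured by ELISA 24 h after dosing primary human lung fibroblasts; cytotoxicity checked in parallel cultures by sulforhodamine B total-protein staining read at 560 nm.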

[8] = read-out: TIMP metallopeptidase inhibitor 1 (TIMP1), TIMP1 (gene 7076); experiment: BSK_MyoF_TIMP1: BioMAP Diversity Plus: MyoF Assay for TIMP metallopeptidase inhibitor 1 (TIMP1) Biomarker Activity (AID 2284269); conditions: primary human lung fibroblasts
How it was run: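 Primary human lung fibroblasts, MyoF multiplex system; chemical exposure 24 h; TIMP-1 by ELISA; positive fitting direction vs DMSO control.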

[9] = read-out: Matrix Metallopeptidase 1 (MMP1), MMP1 (gene 4312); experiment: BSK_BF4T_MMP1: BioMAP Diversity Plus: BF4T Assay for Matrix Metallopeptidase 1 (MMP1) Biomarker Activity (AID 2284270); conditions: primary human bronchial epithelial cells with fibroblasts
How it was run: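 Co-culture of human bronchial epithelial cells and dermal fibroblasts; MMP-1 levels measured by ELISA 24 hours after chemical dosing, relative to DMSO. Cytotoxicity checked in parallel cultures by SRB total-protein staining.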

[10] = read-out: Matrix Metallopeptidase 3 (MMP3), MMP3 (gene 4314); experiment: BSK_BF4T_MMP3: BioMAP Diversity Plus: BF4T Assay for Matrix Metallopeptidase 3 (MMP3) Biomarker Activity (AID 2284271); conditions: primary human bronchial epithelial cells with fibroblasts
How it was run: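 Co-culture of human bronchial epithelial cells and dermal fibroblasts dosed 24 h; MMP-3 measured by ELISA, positive-direction fit versus DMSO. Cytotoxicity tracked by SRB total-protein staining (560 nm) in parallel cultures.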

[11] = read-out: Tissue plasminogen activator (tPA), PLAT (gene 5327); experiment: BSK_BF4T_tPA: BioMAP Diversity Plus: BF4T Assay for Tissue plasminogen activator (tPA) Biomarker Activity (AID 2284272); conditions: primary human bronchial epithelial cells with fibroblasts
How it was run: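 tPA level quantified by ELISA at 24 h post-treatment in bronchial epithelial/dermal fibroblast co-cultures, gain of signal scored against DMSO baseline. Parallel cultures stained with 0.1% SRB (560 nm) to flag overt cytotoxicity.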

[12] = read-out: Plasminogen Activator Inhibitor-1 (PAI1), SERPINE1 (gene 5054); experiment: BSK_BF4T_PAI1: BioMAP Diversity Plus: BF4T Assay for Plasminogen Activator Inhibitor-1 (PAI1) Biomarker Activity (AID 2284273); conditions: primary human bronchial epithelial cells with fibroblasts
How it was run: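 Co-culture of human bronchial epithelial cells and dermal fibroblasts exposed to compound for 24 h. PAI-1 measured by ELISA; activity fitted in positive direction versus DMSO. Parallel SRB staining assessed overt cytotoxicity.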

[13] = BSK_BF4T_SRB: Viability Assessment in the BioMAP Diversity Plus: BF4T Assay (AID 2284274); conditions: primary human bronchial epithelial cells with fibroblasts
How it was run: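 Co-culture of human bronchial epithelial cells and dermal fibroblasts (BioMAP BF4T) exposed 24 h. Total protein by sulforhodamine B staining (0.1% SRB after 10% TCA fixation, 560 nm) in parallel cultures; fitted vs DMSO.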

[14] = read-out: urokinase Plasminogen Activator (uPA), PLAU (gene 5328); experiment: BSK_BF4T_uPA: BioMAP Diversity Plus: BF4T Assay for urokinase Plasminogen Activator (uPA) Biomarker Activity (AID 2284275); conditions: primary human bronchial epithelial cells with fibroblasts
How it was run: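 Co-culture of human bronchial epithelial cells and dermal fibroblasts; uPA quantified by ELISA 24 hours after dosing, fitted relative to DMSO. Parallel SRB total-protein staining assessed overt cytotoxicity.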

[15] = read-out: Matrix Metallopeptidase 9 (MMP9), MMP9 (gene 4318); experiment: BSK_BF4T_MMP9: BioMAP Diversity Plus: BF4T Assay for Matrix Metallopeptidase 9 (MMP9) Biomarker Activity (AID 2284276); conditions: primary human bronchial epithelial cells with fibroblasts
How it was run: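 Co-culture of human bronchial epithelial cells and dermal fibroblasts dosed for 24 h; MMP-9 quantified by ELISA and fitted upward versus DMSO. Cytotoxicity monitored in parallel cultures by SRB total-protein staining at the biomarker time point.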

[16] = read-out: Interleukin-8 (IL8), CXCL8 (gene 3576); experiment: BSK_IMphg_IL8: BioMAP Diversity Plus: IMphg Assay for Interleukin-8 (IL8) Biomarker Activity (AID 2284277); conditions: primary human endothelial cells with macrophages
How it was run: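 Co-culture of human venular endothelial cells and macrophages exposed to chemicals for 24 h; IL-8 quantified by ELISA and compared against the DMSO baseline, with SRB total-protein staining in parallel cultures for cytotoxicity.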

[17] = read-out: Intercellular Adhesion Molecule 1 (ICAM1), ICAM1 (gene 3383); experiment: BSK_BE3C_ICAM1: BioMAP Diversity Plus: BE3C Assay for Intercellular Adhesion Molecule 1 (ICAM1) Biomarker Activity (AID 2284278); conditions: primary human bronchial epithelial cells;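 note: cell-surface ICAM-1 protein level quantified by ELISA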
How it was run: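 Primary human bronchial epithelial cells were exposed to compound for 24 h, after which cell-surface ICAM-1 was quantified by ELISA. Activity was fitted in the gain-of-signal direction against DMSO as negative control and baseline.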

Measured: AC50

COC(=O)C(F)(F)C(F)(F)OC(F)(C(F)(F)F)C(F)(F)OC(F)=C(F)F (stereo unspecified)
inactive: [1] | CD69, CD69 (gene 969) | [2] | [3] | [4] | [5] | Decorin, DCN (gene 1634) | KRT18 (gene 3875) | [6] | [7] | [8] | [9] | [10] | [11] | [12] | [13] | [14] | [15] | [17]
active: [2] 5.24 µM | [3] 1.29 µM | [16] 1.61 µM and 1.92 µM

CC(O)C(F)(F)C(F)(F)F (stereo unspecified)
inactive: all assays above

CCCCOCCOP(=O)(OCCOCCCC)OCCOCCCC
inactive: [3] | Decorin, DCN (gene 1634) | [6] | [7] | [8]

O=C(O)C(F)(F)OC(F)(F)C(F)(F)OC(F)(F)C(=O)O
inactive: all assays above

CC(Cl)CN(C)C (stereo unspecified)
inactive: [3] | Decorin, DCN (gene 1634) | [6] | [7] | [8]

O=C(O)C=CC(F)(C(F)(F)F)C(F)(F)F
inactive: all assays above

O=C(O)C(F)(F)OC(F)(F)C(F)(F)OC(F)(F)F
active: [16] 22 µM
inactive: [1] | CD69, CD69 (gene 969) | [2] | [3] | [4] | [5] | Decorin, DCN (gene 1634) | KRT18 (gene 3875) | [6] | [7] | [8] | [9] | [10] | [11] | [12] | [13] | [14] | [15] | [16] | [17]

O=c1ssc(Cl)c1Cl
inactive: [3]
active: Decorin, DCN (gene 1634) 9.67 µM | [6] 5.58 µM | [7] 20 µM | [8] 7.43 µM

CCCCC(CC)COC(=O)c1c(Br)c(Br)c(Br)c(Br)c1C(=O)OCC(CC)CCCC (stereo unspecified)
inactive: [3] | Decorin, DCN (gene 1634) | [6] | [7] | [8]

C=CC(=O)OCC(F)(F)C(F)F
inactive: [1] | CD69, CD69 (gene 969) | [2] | [3] | [4] | [5] | Decorin, DCN (gene 1634) | KRT18 (gene 3875) | [6] | [7] | [8] | [9] | [10] | [12] | [13] | [14] | [15] | [16] | [17]
active: [6] 41.2 µM | [7] 44 µM | [8] 47.6 µM | [11] 30 µM and 29.3 µM

CCOP(=S)(NC(C)C)Oc1ccccc1C(=O)OC(C)C (stereo unspecified)
inactive: [3] | Decorin, DCN (gene 1634) | [6] | [7] | [8]

FC(F)(F)C(F)(C(F)(F)F)C(F)(F)C(F)(F)CC1CO1 (stereo unspecified)
inactive: all assays above

NC(=O)C(F)(F)C(F)(F)F
inactive: all assays above

Nc1ccc([N+](=O)[O-])cc1Cl
inactive: [3] | Decorin, DCN (gene 1634) | [6] | [7] | [8]

Cc1c([N+](=O)[O-])cc2c(c1[N+](=O)[O-])C(C)(C)CC2(C)C
active: [7] 4.01 µM
inactive: [3] | Decorin, DCN (gene 1634) | [6] | [8]

CC(C)(C)c1ccccc1OP(=O)(Oc1ccccc1)Oc1ccccc1
inactive: [3] | Decorin, DCN (gene 1634)
active: [6] 20 µM | [7] 5.26 µM | [8] 26.8 µM

c1ccc2c(c1)sc1ccccc12
inactive: [3] | Decorin, DCN (gene 1634) | [6] | [7] | [8]
